Experimental data from PubChem BioAssay AID652068 (The Scripps Research Institute Molecular Screening Center, 2013).
The whole screen tested about 4,300 compounds, of which about 4,000 (93%) were called active.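 The calls were made as follows: active = inhibition above its plate's cutoff, the mean test-well inhibition plus 3 SD (cut at about 4.8% in these data); inactive = the rest.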 So high a share suggests a set chosen from earlier hits. Only a sample is shown.

Test: DNA CAG/GTC dye complex inhibitors – biochemical, fluorescence, TO-PRO-1 dye, d(CAG) DNA oligo, counter-screen for rCAG RNA repeat binder project (AID 652068);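 also: 0% = DNA dye mix with DMSO and 100% = 100 µM mitoxantrone; hits displace the dye from DNA and so lower well fluorescence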
Conditions: d(CAG) DNA oligo TO-PRO-1 dye displacement, at 3 µM, hits give high values
In the case of `COC(=O)c1sccc1NC(=O)CSc1ccccc1NS(=O)(=O)c1cc(Cl)ccc1Cl`, the inhibition is reported as 32.6% (active).
With `Cc1cc(/C=C2/C(=N)N3C(=NC2=O)SN=C3S(C)(=O)=O)c(C)n1-c1ccccc1` the inhibition was 53.2% (active).
With `Cc1ccc2nc(N3C(=O)C(O)=C(C(=O)c4ccco4)C3c3cccc(O)c3)sc2c1` (stereo not given) the inhibition was 37.6% (active).
With `Cc1cccc(OCC(=O)Nc2ccc(C(=O)O)cc2NC(=O)COc2cccc(C)c2)c1` the inhibition was 11.1% (active).
For `NC(c1ccccc1)c1csc(NC(=O)Nc2cccc(C(F)(F)F)c2)n1` (stereo not given), the inhibition was 15.2% (active).
For `Cc1ccc(CSc2nc(-c3ccccc3)c(C#N)c(=O)[nH]2)cc1`, the inhibition was 28.7% (active).
For `N#CCC(=O)Nc1ccc(C(=O)OCC(=O)Nc2sc3c(c2C#N)CCCC3)cc1`, the inhibition was 17% (active).
For `Cc1cc(OC(C)C(=O)Nc2ccc(S(=O)(=O)Nc3onc(C)c3C)cc2)cc(C)c1Cl` (stereo not given), the inhibition was 26.6% (active).
With `CCCc1ccc(OCC(=O)NNC(=S)NC(=O)c2ccco2)cc1` the inhibition was 14.4% (active).
With `N#Cc1ccccc1CN1C(=O)S/C(=C/c2cccn2-c2cccc(C(=O)O)c2)C1=O` the inhibition was 25.7% (active).
For `O=C(Nc1ccc2c(c1)CCC2)c1cccc(S(=O)(=O)Nc2ccccc2Cl)c1`, the inhibition was 10.7% (active).
In the case of `CCOC(=O)c1ccccc1N1C(=O)C2Sc3[nH]c(=O)sc3C(/C=C/c3ccccc3)C2C1=O` (stereo not given), the inhibition is reported as 18.1% (active).
For `COC(=O)c1ccc(COc2ccc(/C=C/C(=O)c3ccc(OC)c(CSCC(=O)O)c3)cc2OC)cc1`, the inhibition was 24.1% (active).
In the case of `O=C(Nc1nnc(-c2ccccc2)o1)c1cc(-c2cccs2)nc2ccccc12`, the inhibition is reported as 28.7% (active).
In the case of `COc1cccc(-c2coc3cc4oc(=O)c(CC(=O)O)c(C)c4cc23)c1`, the inhibition is reported as 11.6% (active).
With `Nc1[nH]c(=S)nc2nc(-c3ccccc3)c(-c3ccccc3)nc12` the inhibition was 13.8% (active).
In the case of `NC(c1csc(NC(=O)Nc2cccc(C(F)(F)F)c2)n1)C1CCCCC1` (stereo not given), the inhibition is reported as 4.91% (active).
For `Cc1cc(NS(=O)(=O)c2ccc(NC(=O)CSc3nnc(SCc4ccc(F)cc4)s3)cc2)nc(C)n1`, the inhibition was 13% (active).
In the case of `O=C1c2cccc3cccc(c23)C(=O)N1CCCCCc1n[nH]c(=S)o1`, the inhibition is reported as 6.52% (active).
For `CCOC(=O)c1c(NC(=O)C2CC=CCC2C(=O)O)sc(C)c1CC` (stereo not given), the inhibition was 5.11% (active).
For `N#Cc1c(-c2ccccc2)nc(SCc2ccc([N+](=O)[O-])cc2)[nH]c1=O`, the inhibition was 17.4% (active).
In the case of `Cc1nnc(NC(=O)Nc2ccc(Cl)c(Cl)c2)s1`, the inhibition is reported as 21.5% (active).
For `CC(C)c1nc(SCC(=O)Nc2cccc(C(=O)O)c2)c2c3c(sc2n1)CCCC3`, the inhibition was 20% (active).
In the case of `Cc1ccc(CNC(=O)C2CCN(S(=O)(=O)c3ccc4nc5c(c(C(=O)O)c4c3)CC(C)CC5)CC2)cc1` (stereo not given), the inhibition is reported as 11.1% (active).
With `O=C(Nc1ccc(S(=O)(=O)Nc2nccs2)cc1)c1cccc(S(=O)(=O)N2CCOCC2)c1` the inhibition was 5.67% (active).
